Screening results as filed in PubChem BioAssay.
Compounds with a hit are over-represented: about 21% of the library has one in this group of screens.
Shiga inhibitor = inhibitors of Shiga toxin in Vero cells; AID 2315; inhibition, % at 38.7 µM; hit rate 9.2% among 290,000; Vero cells, Shiga toxin protein synthesis inhibition reporter; in the data active = inhibition mostly above about 28%, no sharp cut-off; inactive = mostly below about 43%; note: 0% is about no effect
Pf growth 48h = inhibits P. falciparum growth in the first generation, 48 h; P. falciparum luciferase growth in erythrocytes, 48 h; Potency, µM (top dose mostly 28.7 µM), for the others: top-dose activity change, negative = inhibition, hits mostly inhibitors; hit rate 5.9% among 310,000; AID 504832; note: potency is the fitted concentration of half-maximal effect; % is set by controls: 0 for no effect and ±100 for the full control effect
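Read-out is firefly luciferase luminescence from an integrated reporter in P. falciparum, so falling signal marks reduced parasite growth. Infected erythrocytes were at 2% hematocrit and 0.1% parasitemia (final) in Albumax-supplemented RPMI 1640.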
Cycloheximide cs = counter-screen hit for Shiga toxin inhibitors, cycloheximide. hit rate 12% among 300,000. max response, %. cell reporter, cycloheximide protein synthesis inhibition counterscreen. AID 2314; in the data active = max response mostly above about 13%, no sharp cut-off; inactive = mostly below about 14%; note: read at 38.3 µM for the half of the compounds with a filed dose; 0% is about no effect
Pf growth 96h = P. falciparum growth inhibition at 96 hour, primary screen for plastid delayed-death inhibitors; Potency, µM (doses to about 28.7 µM), for inactives: at the highest dose activity change, negative = inhibition, most hits filed as inhibitors; P. falciparum luciferase reporter growth, 96 h; hit rate 6.9% among 320,000; note: potency is the fitted concentration of half-maximal effect; % is set by controls: 0 for no effect and ±100 for the full control effect
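96 h incubation, 37 C, 5% CO2, of luciferase-reporter P. falciparum-infected RBCs (2% hematocrit, 0.05% parasitemia final) with test compounds; endpoint luminescence.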
HCV inh = inhibitors of hepatitis C virus infection | Potency, µM (highest dose often 41.8 µM), inactives show top-dose activity change, negative = inhibition, usual class: inhibitors | Huh7.5.1 HCVcc-Cre infection, luciferase reporter, 44 h | hit rate 3.4% among 340,000; note: potency is the fitted concentration of half-maximal effect; % is set by controls: 0 for no effect and ±100 for the full control effect
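Cells (1,000/well) were plated 4 h before compound, then infected with HCVcc-Cre virus (~0.5 moi). After 44 h further culture, infection was read as luciferase luminescence following a 15 min substrate incubation at room temperature.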
HCMV inh = human cytomegalovirus inhibition; HFF cells, HCMV-luciferase reporter, 72 h; hits give low values; activity change, negative = inhibition, % at 57.5 µM; hit rate 4.5% among 410,000; in the data active = activity change below about -60%; inconclusive = no clear call, values can overlap the other calls; inactive = above about -39%; note: % is set by controls: 0 for no effect and ±100 for the full control effect
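Two compound doses tested in HFFs infected with HCMV-luciferase, MOI 1 PFU/cell, 72 h at 37C. Lysate luminescence read with OneGlo; data normalized against buffer-only and 10uM Salinomycin inhibitor controls.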
* marks the source's active call; other numbers are inactive results; [ ] = another dose, or the depositor's remark. Unless noted, calls come from the whole dose curve; as a rule, active = well fitted inhibition curve with a large enough effect; inconclusive = small, poorly fitted or top-dose-only effect, or another doubt; inactive = no such curve, though single readings can be large or run the other way.

For O=c1ccnc(Nc2ccc([N+](=O)[O-])cc2)[nH]1 the results were HCV inh -20% and HCMV inh -71*.
For CCOC(=O)c1ccc(N2C(=O)c3n[nH]c(-c4ccco4)c3C2c2cccc(O)c2)cc1 (stereo not drawn) the results were HCMV inh 14.
CN1c2ccc(Cl)cc2-c2nc(SCC(=O)NCc3ccccc3)ncc2S1(=O)=O was read as HCMV inh -1.
`Cc1ccc(C(=O)N2CCN(c3cnn(C)c(=O)c3Cl)CC2)cc1` gave Shiga inhibitor 16, Pf growth 48h -16%[5.75 µM], Cycloheximide cs -2, Pf growth 96h 30%, HCV inh 12% and HCMV inh inconclusive.
For Cc1ccc(S(=O)(=O)c2c(N)n(Cc3ccco3)c3nc4ccccc4nc23)cc1C the results were Shiga inhibitor -12, Pf growth 48h 10µM*, Cycloheximide cs -3 and HCV inh inconclusive.
Screening Cc1ccccc1NC(=O)C1Cc2ccccc2CN1C(=O)OCc1ccccc1 (stereo not drawn) returned Shiga inhibitor 12, Pf growth 48h -23%, Cycloheximide cs -3, Pf growth 96h 13µM*, HCV inh inconclusive and HCMV inh -25.
COc1cccc(NC(=O)CN2CCCN(S(=O)(=O)c3ccc(Br)cc3)CC2)c1 was read as HCMV inh -20.
Screening COc1ccccc1/C=C/C(=O)N1CCc2cc(OC)c(OC)cc2C1C (stereo not drawn) returned Shiga inhibitor -15, Pf growth 48h -9%, Cycloheximide cs -2, Pf growth 96h inconclusive, HCV inh 22µM* and HCMV inh -20.
O=C(NNC(=O)c1ccccc1Br)c1cccc(Cl)c1 was read as Shiga inhibitor 50*, Pf growth 48h 61%, Cycloheximide cs 83*, Pf growth 96h 129%, HCV inh 0% and HCMV inh 70.
C=CCNC(=S)N/N=C(\C)c1ccc(OC)cc1 was read as Shiga inhibitor -1, Pf growth 48h inconclusive, Cycloheximide cs 7, Pf growth 96h -76%, HCV inh inconclusive and HCMV inh -28.
Screening Cc1ccc(Nc2nnc(SCC(=O)Nc3cccc(S(=O)(=O)N4CCCCC4)c3)s2)cc1 returned Shiga inhibitor 5, Pf growth 48h -9%, Cycloheximide cs 53*, Pf growth 96h inconclusive, HCV inh inconclusive and HCMV inh inconclusive.
Cc1cccc(C)c1-n1nnnc1C1(C)CCC(=O)N1Cc1cccs1 (stereo not drawn) was read as HCMV inh -21.
Screening Cc1cc2nc(C)n(CCCNC(=O)Nc3ccc(C#N)cc3)c2cc1C returned Shiga inhibitor -17, Pf growth 48h 10µM*, Cycloheximide cs -5, Pf growth 96h 4%, HCV inh 16% and HCMV inh -29.
Screening COc1ccc(NC(=O)C(c2ccccc2)n2c(=O)c(-c3cc4ccccc4[nH]3)nc3ccccc32)cc1 (stereo not drawn) returned HCMV inh 35.
Screening COc1ccccc1N1CCN(C(=O)C(Sc2ccccc2)c2ccccc2)CC1 (stereo not drawn) returned Shiga inhibitor -2, Pf growth 48h 13µM*, Cycloheximide cs -1, Pf growth 96h 7%, HCV inh 11µM* and HCMV inh 16.
Screening CCC/C(=N\NC(=O)c1ccco1)c1ccc(Cl)s1 returned Shiga inhibitor 19, Pf growth 48h -28%, Cycloheximide cs 22*, Pf growth 96h 13µM*, HCV inh inconclusive and HCMV inh 12.
Screening OC(c1ccc(-c2ccccc2)cc1)c1ncc(-c2ccccc2Cl)[nH]1 (stereo not drawn) returned HCMV inh -28.
For O=C(CSc1nnc(NC(=O)c2ccccc2F)s1)NC1CCCC1 the results were Shiga inhibitor 65*, Pf growth 48h inconclusive, Cycloheximide cs 27*, Pf growth 96h -5%, HCV inh -5% and HCMV inh 41.
`CC(C)(C)C(=O)NNC(=O)c1cc2sccc2s1` gave Shiga inhibitor -2, Pf growth 48h -19%, Cycloheximide cs 6, Pf growth 96h 66%, HCV inh 14% and HCMV inh -19.
Screening O=C(NNC1=Nc2ccccc2SC1)c1ccccc1F returned Shiga inhibitor 72*, Pf growth 48h inconclusive, Cycloheximide cs 39*, Pf growth 96h inconclusive, HCV inh 14µM* and HCMV inh -86*.
C=CCNc1nc(-c2sc(NC(C)=O)nc2C)cs1 was read as Shiga inhibitor 132*, Pf growth 48h inconclusive, Cycloheximide cs 41*, Pf growth 96h -3%, HCV inh inconclusive and HCMV inh 36.
For O=C(NCc1ccccc1)C1Cc2ccccc2CN1C(=O)c1ccco1 (stereo not drawn) the results were Shiga inhibitor 6, Pf growth 48h -8%, Cycloheximide cs -3, Pf growth 96h 5%, HCV inh 3% and HCMV inh -37.
For c1ccc(C(c2nnnn2C2CCCC2)N2CCCCCC2)nc1 (stereo not drawn) the results were Shiga inhibitor -4, Cycloheximide cs -1, Pf growth 96h -3%, HCV inh 8% and HCMV inh -19.
Screening CC1CCN(S(=O)(=O)c2ccc3c(c2)CCN3C(=O)Nc2ccc(Br)cc2)CC1 returned HCMV inh 31.
Screening CCOc1ccc(N/C(N)=N/c2nc(C)cc(C)n2)cc1 returned Shiga inhibitor -6, Pf growth 48h 0%, Cycloheximide cs 1, Pf growth 96h 56%, HCV inh -29% and HCMV inh 12.
`COc1ccc(OC)c(Cc2nnc(CCC(=O)NC3CCCCCCC3)o2)c1` gave Shiga inhibitor 77*, Pf growth 48h -18%, Cycloheximide cs 33*, Pf growth 96h inconclusive, HCV inh 12% and HCMV inh 33.
`COCCNC(=O)c1cc2c(=O)[nH]c3ccccc3c2s1` gave Shiga inhibitor -20, Pf growth 48h inconclusive, Cycloheximide cs 4, Pf growth 96h 1.2µM*, HCV inh 3% and HCMV inh 31.
Cc1cc(C(=O)N/N=C/c2cccc3ccccc23)c(C)o1 was read as Shiga inhibitor 41, Pf growth 48h 39%, Cycloheximide cs 29*, Pf growth 96h inconclusive, HCV inh -20% and HCMV inh 44.
For CCC(=O)N1CCc2cc(S(=O)(=O)Nc3ccc4c(c3)OCCO4)ccc21 the results were Shiga inhibitor -10, Pf growth 48h -27%, Cycloheximide cs -3, Pf growth 96h inconclusive, HCV inh 2.8µM* and HCMV inh -87*.
COc1ccc(Cn2c(C(=O)O)c(CNCCc3cccs3)c3ccc(C)cc32)cc1 was read as HCMV inh -5.
